Reference: the supplement of paper PMC7411054

Columns and labels:
Experiment in all cases: phenotypically active (imaging signature differs from DMSO and reproducible) at any of 0.3-9 uM (binary (1 = active, 0 = inactive)); higher = active
Details in all cases: treatment time: 24 h
[1] = test system: A549-ACTB-RAB5A
Outline: (§1)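 Cells from fifteen gene-edited reporter lines (A549, HepG2 and WPMY1) were treated for 24 h at 0.3, 1, 3 or 9 µM and imaged live, four wells per condition. Features were normalised per well to solvent control wells. A condition deviated if ≥3 of 4 wells passed the 95th percentile of control Euclidean distances and was reproducible if its median replicate Pearson correlation beat the 95th percentile of non-replicates; phenotypic activity needed both.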

[2] = test system: A549-CANX-COX4
Outline: as §1

[3] = test system: A549-GM130-SQSTM1
Outline: as §1

[4] = test system: A549-TP53BP1-CLTA
Outline: as §1

[5] = test system: A549-TUBA1B-RELA
Outline: as §1

[6] = test system: HepG2-ACTB-RAB5A
Outline: as §1

[7] = test system: HepG2-CANX-COX4
Outline: as §1

[8] = test system: HepG2-GM130-SQSTM1
Outline: as §1

[9] = test system: HepG2-TP53BP1-CLTA
Outline: as §1

[10] = test system: HepG2-TUBA1B-RELA
Outline: as §1

[11] = test system: WPMY1-ACTB-RAB5A
Outline: as §1

[12] = test system: WPMY1-CANX-COX4
Outline: as §1

[13] = test system: WPMY1-GM130-SQSTM1
Outline: as §1

[14] = test system: WPMY1-TP53BP1-CLTA
Outline: as §1

[15] = test system: WPMY1-TUBA1B-RELA
Outline: as §1

Measured: phenotypically active

CC(=O)Oc1ccccc1C(=O)O [aspirin]
inactive: [1] 0 | [2] 0 | [3] 0 | [4] 0 | [5] 0 | [6] 0 | [7] 0 | [8] 0 | [9] 0 | [10] 0 | [11] 0 | [12] 0 | [13] 0 | [14] 0 | [15] 0

CC[N+](CC)(CC)CCOc1cccc(OCC[N+](CC)(CC)CC)c1OCC[N+](CC)(CC)CC [gallamine-triethiodide]
inactive: [1] 0 | [2] 0 | [3] 0 | [4] 0 | [5] 0 | [6] 0 | [7] 0 | [8] 0 | [9] 0 | [10] 0 | [11] 0 | [12] 0 | [13] 0 | [14] 0 | [15] 0

COc1ccc2c(c1)c(CC(=O)O)c(C)n2C(=O)c1ccc(Cl)cc1 [indomethacin]
inactive: [1] 0 | [2] 0 | [3] 0 | [4] 0 | [5] 0 | [6] 0 | [7] 0 | [8] 0 | [9] 0 | [10] 0 | [11] 0 | [12] 0 | [13] 0 | [14] 0 | [15] 0

COc1c(OC2OC(CO)[C@@H](O)[C@H](O)[C@H]2O)cc2c(c1OC)-c1ccc(OC)c(=O)cc1[C@@H](NC(C)=O)CC2 (stereo not given in full) [Colchicoside]
inactive: [1] 0 | [2] 0 | [3] 0 | [4] 0 | [5] 0 | [6] 0 | [7] 0 | [8] 0 | [9] 0 | [10] 0 | [11] 0 | [12] 0 | [13] 0 | [14] 0 | [15] 0

COc1ccc(Cl)cc1C(=O)NCCc1ccc(S(=O)(=O)NC(=O)NC2CCCCC2)cc1 [glyburide]
inactive: [1] 0 | [2] 0 | [3] 0 | [4] 0 | [5] 0 | [6] 0 | [7] 0 | [8] 0 | [9] 0 | [10] 0 | [11] 0 | [12] 0 | [13] 0 | [14] 0 | [15] 0

Nc1ncnc2c1cnn2-c1ccccc1
inactive: [1] 0 | [2] 0 | [3] 0 | [4] 0 | [5] 0 | [6] 0 | [7] 0 | [8] 0 | [9] 0 | [10] 0 | [11] 0 | [12] 0 | [13] 0 | [14] 0 | [15] 0

C[C@](N)(Cc1ccc(O)c(O)c1)C(=O)O [methyldopa]
inactive: [1] 0 | [2] 0 | [3] 0 | [4] 0 | [5] 0 | [6] 0 | [7] 0 | [8] 0 | [9] 0 | [10] 0 | [11] 0 | [12] 0 | [13] 0 | [14] 0 | [15] 0

O=c1ncccn1[C@@H]1O[C@H](CO)[C@@H](O)[C@H]1O [Zebularine]
inactive: [1] 0 | [2] 0 | [3] 0 | [4] 0 | [5] 0 | [6] 0 | [7] 0 | [8] 0 | [9] 0 | [10] 0 | [11] 0 | [12] 0 | [13] 0 | [14] 0 | [15] 0

Cc1ccc(N(CC2=NCCN2)c2cccc(O)c2)cc1 [phentolamine]
inactive: [1] 0 | [2] 0 | [3] 0 | [4] 0 | [5] 0 | [6] 0 | [7] 0 | [8] 0 | [9] 0 | [10] 0 | [11] 0 | [12] 0 | [13] 0 | [14] 0 | [15] 0

CC(C)(C)NC[C@H](O)c1ccc(O)c(CO)c1 [levalbuterol]
inactive: [1] 0 | [2] 0 | [3] 0 | [4] 0 | [5] 0 | [6] 0 | [7] 0 | [8] 0 | [9] 0 | [10] 0 | [11] 0 | [12] 0 | [13] 0 | [14] 0 | [15] 0

CC1Cc2ccccc2N1NC(=O)c1ccc(Cl)c(S(N)(=O)=O)c1 (stereo not given) [indapamide]
inactive: [1] 0 | [2] 0 | [3] 0 | [4] 0 | [5] 0 | [6] 0 | [7] 0 | [8] 0 | [9] 0 | [10] 0 | [11] 0 | [12] 0 | [13] 0 | [14] 0 | [15] 0
